Source: the supplement of paper PMC9694430
Where a name gives a salt, the structure may show the parent alone.

Experiments:
Assay in all cases: thermal shift delta Tm vs DMSO control; higher = stronger stabilization (binding)
Settings in all cases: 12.5 µM; protein concentration 2 µM
LOC_OS01G01410-cb001 = system: LOC_OS01G01410-cb001
Summary of the method: (§1)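 Thermal shift values come from differential scanning fluorimetry on purified rice kinase domains made in E. coli, with melting temperatures obtained from Boltzmann fits. Samples of 19.5 μl held 2 μM kinase, 100 mM potassium phosphate pH 7.5, 150 mM NaCl, 10% glycerol, 5 × SYPRO Orange and compound in DMSO, and were heated from 25°C to 95°C at 0.05°C/s. Each shift is a triplicate mean relative to the DMSO-only protein sample.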

LOC_OS01G02750-cb003 = system: LOC_OS01G02750-cb003
Summary of the method: as §1

LOC_OS01G10900-cb004 = system: LOC_OS01G10900-cb004
Summary of the method: as §1

LOC_OS01G13800-cb001 = system: LOC_OS01G13800-cb001
Summary of the method: as §1

LOC_OS01G14860-cb001 = system: LOC_OS01G14860-cb001
Summary of the method: as §1

LOC_OS01G21960-cb002 = system: LOC_OS01G21960-cb002
Summary of the method: as §1

LOC_OS01G39600-cb002 = system: LOC_OS01G39600-cb002
Summary of the method: as §1

LOC_OS01G48390-cb002 = system: LOC_OS01G48390-cb002
Summary of the method: as §1

LOC_OS01G51400-cb002 = system: LOC_OS01G51400-cb002
Summary of the method: as §1

LOC_OS01G52050-cb004 = system: T1, LOC_OS01G52050-cb004
T1 sequence (whole entry): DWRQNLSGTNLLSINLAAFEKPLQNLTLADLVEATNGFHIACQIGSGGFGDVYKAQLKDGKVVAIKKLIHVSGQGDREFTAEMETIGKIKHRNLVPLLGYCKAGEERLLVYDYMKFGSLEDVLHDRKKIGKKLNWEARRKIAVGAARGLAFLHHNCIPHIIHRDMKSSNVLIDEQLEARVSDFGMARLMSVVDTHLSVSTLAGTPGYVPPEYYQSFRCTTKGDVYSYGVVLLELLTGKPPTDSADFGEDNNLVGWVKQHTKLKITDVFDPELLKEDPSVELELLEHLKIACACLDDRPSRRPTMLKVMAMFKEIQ
Summary of the method: as §1

LOC_OS01G57100-cb003 = system: LOC_OS01G57100-cb003
Summary of the method: as §1

LOC_OS01G60330-cb001 = system: LOC_OS01G60330-cb001
Summary of the method: as §1

LOC_OS01G60700-cb002 = system: LOC_OS01G60700-cb002
Summary of the method: as §1

LOC_OS01G63280-cb003 = system: LOC_OS01G63280-cb003
Summary of the method: as §1

LOC_OS01G67340-cb003 = system: LOC_OS01G67340-cb003
Summary of the method: as §1

LOC_OS01G70970-cb002 = system: LOC_OS01G70970-cb002
Summary of the method: as §1

LOC_OS02G07810-cb001 = system: LOC_OS02G07810-cb001
Summary of the method: as §1

LOC_OS02G08530-cb003 = system: LOC_OS02G08530-cb003
Summary of the method: as §1

LOC_OS02G14120-cb001 = system: LOC_OS02G14120-cb001
Summary of the method: as §1

LOC_OS02G17970-cb001 = system: LOC_OS02G17970-cb001
Summary of the method: as §1
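Also: purified Escherichia coli-expressed rice kinase domain construct.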

| Structure (SMILES) | thermal shift delta Tm (LOC_OS01G01410-cb001) [°C] | thermal shift delta Tm (LOC_OS01G02750-cb003) [°C] | thermal shift delta Tm (LOC_OS01G10900-cb004) [°C] | thermal shift delta Tm (LOC_OS01G13800-cb001) [°C] | thermal shift delta Tm (LOC_OS01G14860-cb001) [°C] | thermal shift delta Tm (LOC_OS01G21960-cb002) [°C] | thermal shift delta Tm (LOC_OS01G39600-cb002) [°C] | thermal shift delta Tm (LOC_OS01G48390-cb002) [°C] | thermal shift delta Tm (LOC_OS01G51400-cb002) [°C] | thermal shift delta Tm (LOC_OS01G52050-cb004) [°C] | thermal shift delta Tm (LOC_OS01G57100-cb003) [°C] | thermal shift delta Tm (LOC_OS01G60330-cb001) [°C] | thermal shift delta Tm (LOC_OS01G60700-cb002) [°C] | thermal shift delta Tm (LOC_OS01G63280-cb003) [°C] | thermal shift delta Tm (LOC_OS01G67340-cb003) [°C] | thermal shift delta Tm (LOC_OS01G70970-cb002) [°C] | thermal shift delta Tm (LOC_OS02G07810-cb001) [°C] | thermal shift delta Tm (LOC_OS02G08530-cb003) [°C] | thermal shift delta Tm (LOC_OS02G14120-cb001) [°C] | thermal shift delta Tm (LOC_OS02G17970-cb001) [°C] |
| --- | --- | --- | --- | --- | --- | --- | --- | --- | --- | --- | --- | --- | --- | --- | --- | --- | --- | --- | --- | --- |
| Cc1nc(Nc2ncc(C(=O)Nc3c(C)cccc3Cl)s2)cc(N2CCN(CCO)CC2)n1 [Dasatinib] | 1.38 | 0.59 | 4.47 | 0.61 | 0.27 | 1.22 | 5.93 | 0.6 | 0.66 | 0.79 | 0.7 | 0.68 | 1.43 | 0.25 | 0.73 | 0.48 | 0.58 | 0.93 | 4.94 | 0 |
| COc1ccc(-c2ccc3ncc4c(c3c2)n(-c2ccc(N3CCNCC3)c(C(F)(F)F)c2)c(=O)n4C)cn1 | 1.5 | 2.95 | 0.97 | 0.05 | 2.59 | 2.58 | 0.22 | 0.42 | -0.17 | 4.2 | 1.82 | 0.66 | 0.68 | 0.17 | 1.43 | 0.41 | 1.67 | 2.04 | 8.11 | 0.58 |
| CN1CC[C@H](c2c(O)cc(O)c3c(=O)cc(-c4ccccc4Cl)oc23)[C@H](O)C1 [Flavopiridol HCl] | 0.19 | 0.76 | 0.17 | 0.42 | 4.95 | 1.89 | 1.02 | 0.58 | 0.54 | 1.03 | 1.91 | 1.31 | 0.43 | 1.03 | 0.26 | 1.67 | 1.12 | 2.13 | 2.4 | 0.78 |
| C#Cc1cccc(Nc2ncnc3cc(OCCOC)c(OCCOC)cc23)c1 [Erlotinib] | 0.56 | 0.35 | 0.59 | 0.04 | 0.32 | 0.72 | 2.19 | 0.85 | -0.14 | 0.19 | -0.31 | -0.11 | 0.43 | -0.09 | 0.02 | 0.34 | -0.06 | 0.9 | 1.45 | 0.75 |
| COc1cc2/c(=N/c3ccc(Br)cc3F)nc[nH]c2cc1OCC1CCN(C)CC1 [Vandetanib (ZD6474)] | 1.05 | -0.06 | 0.86 | -0.25 | 0.15 | 0.02 | 0.47 | 1.67 | 0.15 | 1.36 | 0.28 | 0.67 | 1.17 | 0.47 | 1.64 | 0.33 | 0.65 | 2.65 | 10.4 | 0.76 |
| Cc1cnc(Nc2ccc(N3CCN(C)CC3)cc2)nc1Nc1cccc(S(=O)(=O)NC(C)(C)C)c1 | 1.26 | 0.29 | 0.71 | 0.25 | 1.34 | 2.76 | 6.04 | 1.61 | 0.64 | 3.19 | 2.09 | 2.84 | 1.28 | 0.46 | 1.05 | 3.63 | 0.9 | 3.06 | 8.37 | 1.17 |
| NC(=O)c1ccc2nc(-c3ccc(Oc4ccc(Cl)cc4)cc3)[nH]c2c1 [Chk2 Inhibitor II (BML-277)] | 0.54 | 1.86 | 2.68 | -0.46 | 0.95 | 0.75 | 0.45 | 1.43 | 0.88 | 1.84 | -0.91 | 1.95 | -0.56 | 0.87 | 1.05 | 0.31 | -0.29 | 0.5 | 0.13 | 1.17 |
| Cc1[nH]c(/C=C2\C(=O)Nc3ccc(S(=O)(=O)Cc4c(Cl)cccc4Cl)cc32)c(C)c1C(=O)N1CCC[C@@H]1CN1CCCC1 | 1.92 | 1.5 | 0.36 | 0.4 | 0.57 | 0.17 | 3.39 | 0.38 | -0.1 | 0.18 | 1.04 | 1.52 | 0.53 | 0.78 | 0.73 | 0.57 | 0.8 | 3.7 | 7.86 | 0.39 |
| COc1nccc(-c2c(-c3ccc(F)cc3)ncn2C2CCC(O)CC2)n1 (stereo not given) | -0.16 | 1.24 | -0.06 | 0.22 | -0.06 | 0.69 | -0.45 | 0.16 | 0.24 | 0.27 | 1.45 | 1.05 | 0.84 | 0.44 | 0.6 | 0.09 | 0.67 | 0.39 | -0.37 | 0.65 |
| CCS(=O)(=O)c1cccc(-c2cc(C(=O)NC3CCN(C)CC3)c(C)c3[nH]c4ncc(C)cc4c23)c1 | 3.99 | 0.8 | 4.18 | -0.51 | 4.38 | 2.97 | 0.89 | 2.14 | 0.16 | 6.44 | 1.61 | 3.88 | 0.41 | -0.02 | 0.99 | 6.38 | 0.49 | 4.38 | 10.6 | 0.54 |
| Cc1nc(Nc2cnn(C3CCNCC3)c2)nc2c1N(C)C(=O)c1cc3ccccc3cc1N2C | 0.36 | 0.48 | -0.09 | 0.39 | -0.18 | 0.66 | -1.52 | 0.62 | 0.18 | 0.38 | 0.83 | 1.06 | 0.29 | 0.05 | 1.06 | 0.51 | 0.09 | 1.07 | 1.04 | -0.03 |
| Cn1c2ccccc2c2c3c(c4c5ccccc5n(CCC#N)c4c21)CNC3=O | 2.6 | 2.74 | 0.09 | 1.15 | 4.78 | 2.78 | 3.54 | 1.96 | 0.8 | 3.9 | 2.09 | 2.57 | -1.36 | 1.14 | 4.81 | 3.29 | 2.07 | 5.99 | 9.45 | 3.31 |
| O=C(Nc1cccc(C(F)(F)F)c1)c1cccc2cc(Oc3cc(CO)ncn3)ccc12 | 0.74 | 0.11 | 0.77 | 0.56 | 0.71 | 0.94 | -0.03 | 0.4 | 0.1 | 0.38 | 1.09 | 0.76 | 1.22 | 2.3 | 0.38 | 0.5 | 0.69 | 0.95 | 0.55 | 1.28 |
